# Test results taken from publication PMC5540273 (PLoS ONE, 2017).
# Tested on: SRPK2
# Details: concentration: 1 μM, replicates: in singlicate; n = 1
# 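Also: KINOMEscan kinase panel screen.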
row,Compound,%Inh [%]
1,CN1CCC(n2cnc(-c3ccc(F)cc3)c2-c2ccnc(NC3CCNCC3)n2)CC1 [SB-229482],27
2,COc1cc2ncnc(Nc3ccc(OCc4ccccc4Br)c(Cl)c3)c2cc1OC.Cl [GI261590],32
3,CC(=O)Nc1n[nH]c2ncc(-c3ccccc3)cc12 [SB-548492],0
4,CNc1nccc(-c2c(-c3ccc(F)cc3)ncn2C2CCN(C)CC2)n1 [SB-222903],0
5,O=C(Nc1ccccc1F)NC1CCN(c2ccnc(Nc3ccc(F)cc3)n2)C1 (stereo not shown) [GSK1379722],0
6,O=C(NCCCN1CCCC1=O)c1cnc(NCc2cc(Cl)ccc2Cl)nc1NC1CCNCC1,0
7,O=c1cc(N2CCOCC2)nc2n(Cc3cccc(Cl)c3)ccn12 [GSK2296823],0
8,Nc1n[nH]c2nnc(-c3ccccc3)cc12 [SB-517389],0
9,O=C(Nc1n[nH]c2nc(-c3ccco3)c(Br)cc12)c1ccc(CN2CCCC2)cc1.O=C(O)[C@H](O)[C@@H](O)C(=O)O [SB-742352],0
10,Nc1nc(-c2cccnc2)c(-c2ccnc3ccccc23)s1 [GW684083],4
11,c1ccc(-c2ccc3c(-c4ccnc(Nc5ccc6c(c5)OCCO6)n4)cnn3n2)cc1 [GW818941],0
12,Nc1nc(-c2ccc3c(N)n[nH]c3c2)cc(N2CCC[C@@H](C(=O)Nc3ccccc3)C2)n1.O=C(O)C(F)(F)F.O=C(O)C(F)(F)F [GSK2288359],0
13,COC(=O)c1cccc(NC(=O)NCCNc2ccnc(Nc3ccc(F)cc3)n2)c1 [GSK1379883],0
